Targets with a hit are over-represented here; the source holds about 7,900 in all. About 0.6% of all pairs of compound and target were hits. Values without a mark were called inactive.

UniProt Q9HCE1, sequence (Q9HCE1 whole entry, looked up): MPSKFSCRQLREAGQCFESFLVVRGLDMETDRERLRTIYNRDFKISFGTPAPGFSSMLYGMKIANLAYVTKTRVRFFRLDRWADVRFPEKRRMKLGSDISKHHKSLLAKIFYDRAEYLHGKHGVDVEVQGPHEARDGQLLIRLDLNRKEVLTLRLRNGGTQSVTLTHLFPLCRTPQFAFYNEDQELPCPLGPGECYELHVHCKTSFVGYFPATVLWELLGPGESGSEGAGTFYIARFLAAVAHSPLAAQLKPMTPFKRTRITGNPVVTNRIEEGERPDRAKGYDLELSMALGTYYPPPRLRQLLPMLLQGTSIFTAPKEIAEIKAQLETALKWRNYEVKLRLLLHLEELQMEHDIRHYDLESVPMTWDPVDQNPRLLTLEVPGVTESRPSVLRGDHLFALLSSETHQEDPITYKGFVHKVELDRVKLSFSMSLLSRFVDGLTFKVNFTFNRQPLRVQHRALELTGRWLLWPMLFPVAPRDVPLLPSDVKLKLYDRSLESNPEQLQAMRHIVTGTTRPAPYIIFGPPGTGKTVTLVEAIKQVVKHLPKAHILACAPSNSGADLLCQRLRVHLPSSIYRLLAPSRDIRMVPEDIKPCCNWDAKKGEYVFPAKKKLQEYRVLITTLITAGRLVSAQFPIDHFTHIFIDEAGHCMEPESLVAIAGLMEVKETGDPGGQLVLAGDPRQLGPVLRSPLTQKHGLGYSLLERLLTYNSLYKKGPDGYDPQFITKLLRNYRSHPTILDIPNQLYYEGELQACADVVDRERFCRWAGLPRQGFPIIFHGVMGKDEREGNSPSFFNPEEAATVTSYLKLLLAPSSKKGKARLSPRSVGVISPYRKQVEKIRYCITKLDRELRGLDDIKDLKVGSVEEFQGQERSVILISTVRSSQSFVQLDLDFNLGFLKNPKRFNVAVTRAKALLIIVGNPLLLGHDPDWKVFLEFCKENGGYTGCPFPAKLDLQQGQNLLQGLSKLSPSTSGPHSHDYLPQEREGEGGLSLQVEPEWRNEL
UniProt Q16795, sequence (Q16795 whole entry, looked up): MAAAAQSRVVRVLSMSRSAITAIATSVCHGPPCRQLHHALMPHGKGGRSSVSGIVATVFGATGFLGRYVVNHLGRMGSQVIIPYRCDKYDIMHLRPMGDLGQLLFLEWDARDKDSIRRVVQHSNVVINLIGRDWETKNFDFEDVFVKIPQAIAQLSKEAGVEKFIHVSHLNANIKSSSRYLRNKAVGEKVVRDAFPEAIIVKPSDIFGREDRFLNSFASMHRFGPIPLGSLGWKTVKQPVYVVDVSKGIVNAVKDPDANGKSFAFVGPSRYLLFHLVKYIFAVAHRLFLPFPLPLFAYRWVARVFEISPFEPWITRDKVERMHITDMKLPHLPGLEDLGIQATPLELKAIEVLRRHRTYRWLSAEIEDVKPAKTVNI
UniProt P52701, sequence (P52701 whole entry, looked up): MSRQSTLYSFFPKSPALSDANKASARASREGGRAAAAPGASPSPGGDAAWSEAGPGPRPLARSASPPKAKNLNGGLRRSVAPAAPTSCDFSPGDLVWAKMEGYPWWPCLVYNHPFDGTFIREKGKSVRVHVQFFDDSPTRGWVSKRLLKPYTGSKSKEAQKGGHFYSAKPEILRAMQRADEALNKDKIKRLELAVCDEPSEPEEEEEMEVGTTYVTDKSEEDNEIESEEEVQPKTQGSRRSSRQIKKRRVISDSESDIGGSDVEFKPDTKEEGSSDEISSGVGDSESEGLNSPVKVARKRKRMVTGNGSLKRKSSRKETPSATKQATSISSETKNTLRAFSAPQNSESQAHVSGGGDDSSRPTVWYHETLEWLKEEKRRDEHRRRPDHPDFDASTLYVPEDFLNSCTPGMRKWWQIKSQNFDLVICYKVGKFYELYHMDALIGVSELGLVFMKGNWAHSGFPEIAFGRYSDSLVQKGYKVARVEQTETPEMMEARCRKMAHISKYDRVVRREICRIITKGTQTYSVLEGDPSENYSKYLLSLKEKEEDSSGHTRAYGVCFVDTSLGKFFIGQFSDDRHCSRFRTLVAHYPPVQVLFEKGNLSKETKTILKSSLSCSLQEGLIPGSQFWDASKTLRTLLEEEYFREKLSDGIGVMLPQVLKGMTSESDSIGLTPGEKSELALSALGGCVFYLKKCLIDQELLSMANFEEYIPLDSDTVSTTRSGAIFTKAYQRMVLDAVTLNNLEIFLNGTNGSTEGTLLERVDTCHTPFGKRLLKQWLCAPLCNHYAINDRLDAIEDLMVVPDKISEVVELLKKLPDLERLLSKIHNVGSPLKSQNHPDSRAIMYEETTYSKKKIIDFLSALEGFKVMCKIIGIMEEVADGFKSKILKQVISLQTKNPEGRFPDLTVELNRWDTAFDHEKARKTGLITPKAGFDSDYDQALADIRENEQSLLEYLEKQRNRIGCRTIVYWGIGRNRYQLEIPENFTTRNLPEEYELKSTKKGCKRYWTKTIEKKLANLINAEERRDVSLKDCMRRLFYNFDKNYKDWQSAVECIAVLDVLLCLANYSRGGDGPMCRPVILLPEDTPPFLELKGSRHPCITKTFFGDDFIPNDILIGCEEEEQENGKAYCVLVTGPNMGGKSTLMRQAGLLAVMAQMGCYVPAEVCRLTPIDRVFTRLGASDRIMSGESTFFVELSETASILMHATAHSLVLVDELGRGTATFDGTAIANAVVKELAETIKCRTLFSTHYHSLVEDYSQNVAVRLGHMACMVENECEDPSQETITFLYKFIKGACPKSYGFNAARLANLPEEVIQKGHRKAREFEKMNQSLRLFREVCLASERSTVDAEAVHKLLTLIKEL
UniProt Q86WC4, sequence (Q86WC4 whole entry, looked up): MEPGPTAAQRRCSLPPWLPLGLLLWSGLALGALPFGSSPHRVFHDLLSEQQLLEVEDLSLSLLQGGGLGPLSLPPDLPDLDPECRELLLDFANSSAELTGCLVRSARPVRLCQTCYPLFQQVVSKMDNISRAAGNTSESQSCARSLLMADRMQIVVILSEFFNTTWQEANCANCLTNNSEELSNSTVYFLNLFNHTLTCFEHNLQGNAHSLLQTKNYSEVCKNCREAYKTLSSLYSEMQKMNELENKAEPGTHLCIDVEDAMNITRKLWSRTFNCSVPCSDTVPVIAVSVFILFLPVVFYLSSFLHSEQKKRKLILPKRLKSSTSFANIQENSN
UniProt Q9BUB5, sequence (Q9BUB5 whole entry, looked up): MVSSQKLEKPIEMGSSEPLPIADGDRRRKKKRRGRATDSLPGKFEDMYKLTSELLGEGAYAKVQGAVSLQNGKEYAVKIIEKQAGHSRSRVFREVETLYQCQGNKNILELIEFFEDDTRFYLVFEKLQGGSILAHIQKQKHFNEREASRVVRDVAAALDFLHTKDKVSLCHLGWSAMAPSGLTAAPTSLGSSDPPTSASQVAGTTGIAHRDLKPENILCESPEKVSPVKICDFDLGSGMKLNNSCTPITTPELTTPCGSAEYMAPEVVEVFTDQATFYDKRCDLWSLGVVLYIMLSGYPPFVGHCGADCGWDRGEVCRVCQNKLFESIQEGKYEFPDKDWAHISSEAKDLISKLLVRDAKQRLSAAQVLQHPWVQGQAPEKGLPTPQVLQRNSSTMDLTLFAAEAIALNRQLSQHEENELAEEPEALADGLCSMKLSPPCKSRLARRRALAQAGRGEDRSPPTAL
UniProt Q9BT67, sequence (Q9BT67 whole entry, looked up): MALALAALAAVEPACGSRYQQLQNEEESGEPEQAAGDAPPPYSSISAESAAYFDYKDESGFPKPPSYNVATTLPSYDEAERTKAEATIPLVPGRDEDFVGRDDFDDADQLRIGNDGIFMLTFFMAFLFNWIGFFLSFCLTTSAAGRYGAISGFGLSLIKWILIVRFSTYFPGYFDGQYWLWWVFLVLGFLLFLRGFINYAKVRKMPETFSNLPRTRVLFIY
UniProt Q9BWT6, sequence (Q9BWT6 whole entry, looked up): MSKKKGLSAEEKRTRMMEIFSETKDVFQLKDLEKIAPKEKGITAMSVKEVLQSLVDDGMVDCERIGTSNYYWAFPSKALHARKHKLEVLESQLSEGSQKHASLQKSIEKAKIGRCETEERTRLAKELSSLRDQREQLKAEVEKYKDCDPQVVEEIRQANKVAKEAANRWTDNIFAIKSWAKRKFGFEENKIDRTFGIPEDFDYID
UniProt Q13153, sequence (Q13153 whole entry, looked up): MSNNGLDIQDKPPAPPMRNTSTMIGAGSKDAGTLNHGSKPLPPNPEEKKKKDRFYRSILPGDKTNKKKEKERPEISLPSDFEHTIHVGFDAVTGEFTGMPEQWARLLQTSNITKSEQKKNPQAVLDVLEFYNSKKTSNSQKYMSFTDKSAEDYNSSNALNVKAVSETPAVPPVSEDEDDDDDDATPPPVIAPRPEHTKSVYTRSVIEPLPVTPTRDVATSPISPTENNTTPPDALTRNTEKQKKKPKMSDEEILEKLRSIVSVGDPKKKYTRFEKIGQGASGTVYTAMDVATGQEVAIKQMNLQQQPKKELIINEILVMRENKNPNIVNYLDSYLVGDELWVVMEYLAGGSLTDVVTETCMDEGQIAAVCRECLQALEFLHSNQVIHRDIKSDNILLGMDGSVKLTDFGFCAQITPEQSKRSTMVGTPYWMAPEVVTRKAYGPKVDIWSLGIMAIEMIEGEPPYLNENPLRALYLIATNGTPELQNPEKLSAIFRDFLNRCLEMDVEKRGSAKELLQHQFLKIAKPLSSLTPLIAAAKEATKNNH
UniProt P49914, sequence (P49914 whole entry, looked up): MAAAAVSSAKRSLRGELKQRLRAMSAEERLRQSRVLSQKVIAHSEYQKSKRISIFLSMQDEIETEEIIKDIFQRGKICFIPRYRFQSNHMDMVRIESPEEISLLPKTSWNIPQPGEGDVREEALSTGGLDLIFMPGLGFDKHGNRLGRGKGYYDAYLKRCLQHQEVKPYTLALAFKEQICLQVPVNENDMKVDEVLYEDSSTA
UniProt O43809, sequence (O43809 whole entry, looked up): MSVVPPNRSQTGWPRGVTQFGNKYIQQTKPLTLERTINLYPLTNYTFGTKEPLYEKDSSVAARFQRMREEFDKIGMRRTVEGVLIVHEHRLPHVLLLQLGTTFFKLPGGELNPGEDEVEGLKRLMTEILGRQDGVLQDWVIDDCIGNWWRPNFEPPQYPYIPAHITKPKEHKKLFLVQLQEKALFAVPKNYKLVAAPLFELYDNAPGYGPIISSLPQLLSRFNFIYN

Compound in the assay: O=C(O)c1ccc2c(c1)nc(Nc1cccc(Cl)c1)c1ccncc12 [silmitasertib]
The assay is described as follows: log2 fold change, soluble protein after heating vs DMSO (PISA); higher = thermal stabilisation; K562 cells, 10 uM, 30 min; active = over 0.2 and 3.5 SD of the protein, either way, in both replicates (recomputed). An outline of the steps:
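Soluble protein was defined as the supernatant after 21,000xg for 90 min. It came from K562 cells at 2×10^6 cells/mL given 10 μM compound for 30 min, heated in aliquots for 3 min across 48°C-58°C, pooled, and extracted in PBS with 0.5% NP-40 at 4°C, and was quantified by TMTpro 16plex LC-MS/MS with equalised channel sums. Thermal stability against control samples, from duplicates, is reported as log2 fold change.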
For the target MORC3 (UniProt Q14149), the log2 fold change was 0.201.
Under MRPS31 (UniProt Q92665) stands -0.012; under MRPS9 (UniProt P82933), -0.083.
As for NDUFA9 (UniProt Q16795), the log2 fold change was -0.016.
The value for OSTM1 (UniProt Q86WC4) was 0.034; that for MRPS24 (UniProt Q96EL2) was -0.096; that for NDUFS4 (UniProt O43181) was 0.03.
As for OXSR1 (UniProt O95747), the log2 fold change is -0.071.
In the case of MIS12 (UniProt Q9H081), the log2 fold change was 0.016.
Regarding NGLY1 (UniProt Q96IV0), the log2 fold change is 0.079.
As to MND1 (UniProt Q9BWT6), the log2 fold change was -0.014.
NOL7 (UniProt Q9UMY1): the log2 fold change was 0.166.
With NDFIP1 (UniProt Q9BT67), the log2 fold change is 0.27.
As to MTHFS (UniProt P49914), the log2 fold change was 0.021.
Consider MRPL50 (UniProt Q8N5N7), for which the log2 fold change is 0.006.
As to NEDD4L (UniProt Q96PU5), the log2 fold change is 0.114.
Take NUCKS1 (UniProt Q9H1E3): the log2 fold change is -0.008.
Turning to MOV10 (UniProt Q9HCE1), the log2 fold change was 0.133.
On to NUDT21 (UniProt O43809), for which the log2 fold change is -0.124.
As to OGFR (UniProt Q9NZT2), the log2 fold change is 0.003.
For MSH6 (UniProt P52701), the log2 fold change was 0.14.
As for NECTIN2 (UniProt Q92692), the log2 fold change is -0.081.
MKNK1 (UniProt Q9BUB5): the log2 fold change is 0.012.
The value for PAK1 isoform 2 (UniProt Q13153) was 0.043.

(Values after the supplement of paper PMC10849652.)
